HCV inh – HCV inhibition. Huh7.5.1 HCVcc-Cre infection, luciferase reporter, 44 h. Potency, µM (doses to about 41.8 µM), without a hit: at the highest dose activity change, negative = inhibition, usual class: inhibitors. 3.4% of 340,000 active; further: potency means the concentration at half of the fitted maximal effect
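1,000 cells/well; 4 h culture; + compound; + HCVcc-Cre (~0.5 moi); 44 h; luciferase substrate, RT 15 min; read 15 sec.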
FMDV inh – foot and mouth disease virus antiviral activity | FMDV antiviral cell-based qHTS | Potency, µM (highest dose often 57.9 µM), for the others: at the top dose activity change, negative = inhibition, hits mostly inhibitors | 1.2% of 410,000 active | AID 1159524; calls by dose curve; tested in HEK293T cells; further: read-out not given here; potency means the concentration at half of the fitted maximal effect; nearly all actives have a fitted effect of over 45% in size
Sm TGR block – inhibitors of Schistosoma mansoni thioredoxin glutathione reductase | 3% of 360,000 active | AID 485364 | Q962Y6 | Potency, µM (titrated, usually from 114 µM), for the others: at the highest dose activity change, negative = inhibition, actives largely listed as inhibitors | purified TGR, DTNB reduction, TNB absorbance 405 nm; further: potency means the concentration at half of the fitted maximal effect; nearly all actives have a fitted effect of over 60% in size
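First, TGR (20 nM dispensed) and NADPH were mixed with compound. Second, a 15 min room-temperature incubation followed. Third, further NADPH and then DTNB were added to start the reaction. Finally, TNB absorbance was monitored kinetically.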
VACV Venus inh – vaccinia inhibition (Venus reporter); Potency, µM (titrated, usually from 36.5 µM), without a hit: at the highest dose activity change, negative = inhibition, hits mostly inhibitors; 0.46% of 330,000 active; Vaccinia virus Venus reporter expression, fluorescence; calls by dose curve; tested in A549 cells; further: potency means the concentration at half of the fitted maximal effect; nearly all actives have a fitted effect of over 30% in size
HCMV antiviral – blocks human cytomegalovirus replication; HFF cells, HCMV-luciferase reporter, 72 h; stronger effect = lower value; activity change, negative = inhibition, % at 57.5 µM; 4.5% of 410,000 active; in the data active means activity change below about -60%; inconclusive means no clear call, values can overlap the other calls; inactive means above about -39%
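Luciferase read-out from HCMV-luciferase-infected HFFs (MOI 1 PFU/cell) 72 h post infection at 37C; compounds added after 16 h cell attachment; activity normalized between buffer-only basal and Salinomycin (10uM) inhibitor controls.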
VACV mCherry inh – vaccinia inhibition (mCherry reporter); 0.63% of 310,000 active; Vaccinia virus mCherry reporter infection, fluorescence; Potency, µM (highest dose often 36.5 µM), without a hit: at the highest dose activity change, negative = inhibition, hits mostly inhibitors; calls by dose curve; tested in A549 cells; further: potency means the concentration at half of the fitted maximal effect; nearly all actives have a fitted effect of over 35% in size
* hit, by the source's call; i = inactive; u = inconclusive; x = no result shown; [ ] = another dose, or the depositor's remark. A selection: hits, their analogues and other compounds. The true share with any hit is near 9.3%. Unless noted, the call rests on the fitted dose curve; in most records, active means well fitted curve in the direction sought with a large enough effect; inconclusive means small, poorly fitted or top-dose-only effect, or another doubt; inactive means no such curve, though single readings can be large; an effect the other way counts as inactive or inconclusive. On the % scale 0 is the no-effect control and ±100 the full control effect.

SMILES	HCV inh	FMDV inh	Sm TGR block	VACV Venus inh	HCMV antiviral	VACV mCherry inh
C=CCOc1ccc(C2c3c(oc4ccccc4c3=O)C(=O)N2CCCN2CCOCC2)cc1 (centres undefined)	-6%	30%	u	x	-21	x
CCOC(=O)c1c(C)[nH]c(C(C)=O)c1C	6%	-1%	-1%	x	39	x
N#CCCn1cc(C=C(C#N)C#N)c(-c2ccc(-c3ccccc3)cc2)n1	16%	-4%	5µM*	-22%	19	-17%
C[N+](C)(C)CCCN(Cc1ccc2c(c1)OCO2)C(=O)NC1CCCCC1	3.2µM*	-7%	19%	x	22	x
Cc1nc2ccc(NC(=O)c3ccc(Cl)c([N+](=O)[O-])c3)cc2s1	-20%	17%	-10%	-3%	-31	-1%
CCCNC(=O)N1CCN(S(=O)(=O)c2ccc3c(ccn3C)c2)CC1	x	2%	1%	-2%	-9	0%
COc1ccc2nc(C)cc(N3CCOCC3)c2c1	20%	-18%	13%	x	-7	x
CCC(C)c1ccc(NC(=O)COC(=O)CCNS(=O)(=O)c2cccs2)cc1 (centres undefined)	13%	40%	x	x	6	x
CC1=CC(C)(C)N=C(Nc2nc(C)c3cc(C)cc(C)c3n2)N1	u	u	9%	x	-97*	x
Cc1nc2ccc(NS(=O)(=O)c3c(C)c(C)cc(C)c3C)cc2s1	16µM*	11%	-20%	u	-61*	u
CN(c1ccccc1)S(=O)(=O)c1cccc(NC(=O)Nc2ccc(Cl)cc2C#N)c1	1%	-22%	5%	-9%	43	i
NC(=S)N/N=C/c1ccccc1[N+](=O)[O-]	-10%	-4%	9%	2.2µM*	-37	2µM*
Oc1ccc(Cl)cc1Nc1nc(NCC2CCCO2)c2ccccc2n1 (centres undefined)	x	28µM*	x	x	-13	x
CSc1ccc(C(=O)C2CCCN(Cc3cccn3-c3cccnc3)C2)cc1 (centres undefined)	14µM*	u	u	-21%	-31	-28%
CCN(CC)S(=O)(=O)c1ccc(Cl)c(C(=O)Nc2cc(C)nn2-c2ccccc2C(F)(F)F)c1	u	x	-2%	x	x	x
COCC1CCN(C(=O)c2cc(COc3ccc(-n4cncn4)cc3)on2)C1 (centres undefined)	1%	-5%	2%	-5%	-24	-12%
CNc1snc(C)c1C(=O)OCC(=O)c1ccc(OC)c(F)c1	u	u	5%	x	-74*	x
CSc1oc(-c2ccc(F)cc2)nc1S(=O)(=O)c1ccc(F)cc1	-3%	-24%	-2%	-10%	u	i
COc1cccc(C(=O)Nc2ccc3c(cc2=O)[C@@H](NC(C)=O)CCc2cc(OC)c(OC)c(OC)c2-3)c1	32µM*	u	0%	x	x	x
CCOc1ccc(CCNC(=O)c2cc3c(-c4ccccc4F)nn(C)c3s2)cc1OCC	x	u	-1%	u	-65*	u
O=C(COc1nncc2ccccc12)Nc1ccc(Br)cc1F	4%	-11%	-3%	-10%	9	i
Cc1ccc(C)n1-n1cnc2sc(-c3ccccc3)cc2c1=O	22µM*	u	0%	-14%	-34	i
Cc1ccc(-c2nc(NCc3ccco3)c3ccccc3n2)cc1	u	24%	1%	x	-14	x
CC(C)(C)n1nnnc1C(CCc1ccccc1)N1CCC(n2c(=O)[nH]c3ccccc32)CC1 (centres undefined)	x	32µM*	x	-23%	-99*	-20%
CN(Cc1ccccc1F)c1ncnc2sccc12	u	0%	5%	-10%	u	i
SMILES	HCV inh	FMDV inh	Sm TGR block	VACV Venus inh	HCMV antiviral	VACV mCherry inh
CO/C=C\C=C/c1nnn(-c2ccc(Cl)cc2)n1	-3%	6%	8.9µM*	1%	-64*	-3%
COc1ccc2cc(CN(Cc3ccco3)C(=S)NCC3CCCO3)c(=O)[nH]c2c1 (centres undefined)	12%	0%	-27%[57.1 µM]	1%	u	-1%
O=C1C2CCCN2C(=O)N1CCCN1CCN(c2ccc([N+](=O)[O-])cc2)CC1 (centres undefined)	u	-16%	-9%	-8%	-11	-18%
O=C(C(Br)=Cc1ccccc1)c1ccccc1	u	25µM*	x	u	-83*	u
O=C(Nc1ncc([N+](=O)[O-])s1)c1ccc2c(c1)OCO2	-22%	3.2µM*	5%	-10%	-93*	-22%
Cc1cc(C)cc(OCC(=O)N/N=C/c2ccc([N+](=O)[O-])o2)c1	11µM*	-10%	u	u	u	u
O=C(N/N=C/c1cc(Cl)ccc1O)c1ccncc1	u	8%	5%	0%	-12	u
CCN(CC(=O)Nc1ccccc1C(F)(F)F)C(=O)c1cc(S(=O)(=O)N(C)C)ccc1N1CCCC1	-18%	-8%	-30%	0%	8	i
Cc1ccc(C(=O)O)cc1NC(=S)NC(=O)c1ccc(-c2ccc(Cl)cc2)o1	-6%	0%	10µM*	-8%	12	-8%
Cc1ccc2nsnc2c1NC(=O)Cc1ccc(Cl)cc1	-7%	-19%	6%	-6%	-37	i
COc1cc2c(cc1OC)C(c1c(O)n(CCc3ccccc3)c(=S)[nH]c1=O)NCC2 (centres undefined)	-9%	5%	1%	-9%	-64*	-14%
O=C(NCc1ccccc1)c1cccc(N2CCCS2(=O)=O)c1	x	-8%	-1%	0%	3	-3%
CCOC(=O)C(C)/C(C)=N/NC(=O)c1cc2ccccc2cc1O (centres undefined)	u	-14%	-10%	2%	-74*	i
COc1ccc(NC(=O)C2C3CC/C=C\CCC32)cc1 (centres undefined)	u	66%	6%	-4%[7.34 µM]	57	i[7.34 µM]
N=c1c2c(n(Cc3ccc([N+](=O)[O-])cc3)c3c1CCC3)CCCC2	-8%	0%	-4%	-1%	-86*	-1%
Cc1ccc(Cn2ccc(NC(=O)c3nc4ncccn4n3)n2)cc1	9%	5%	0%	-3%	0	x
COc1ccc(-c2cc(C(F)F)n3ncc(C(=O)n4ccnc4C)c3n2)cc1	-5%	14µM*	89µM*	u	145	-10%
COc1ccccc1-c1cc(C(=O)N/N=C/c2ccc(C)o2)c2ccccc2n1	-10%	-16%	-36%	-17%	-25	-16%
COC(=O)c1c(C)[nH]c(C(=O)C(C)OC(=O)C2CC(=O)N(c3ccc(C)cc3)C2)c1C (centres undefined)	6%	-28%	-10%	x	-23	x
O=[N+]([O-])c1ccc(NN=Cc2ccccc2O)nc1	u	65%	x	u	-98*	u
CC(C)CC(N)c1csc(Nc2cnccn2)n1 (centres undefined)	x	7%	x	10µM*	80	11µM*
Cc1cccc(CN2C(=O)[C@H]3Cc4c([nH]c5ccccc45)C(C)(C)N3C2=O)c1	x	35µM*	x	x	37	x
Cc1scc(C(=O)N/N=C/c2ccc(OC(C)C)cc2)c1C	-16%	23%	9%	-1%	9	-11%
COCC(C)n1c(C)cc(C(=O)COC(=O)c2ccc3c(c2)NC(=O)CS3)c1C (centres undefined)	u	u	-1%	-10%	u	u
CCc1cccc2c(C(=O)CN3C(=O)NC(C)(c4cccc5ccccc45)C3=O)c[nH]c12 (centres undefined)	u	u	-6%	u	54	u
